Compound activity: PubChem BioAssay, National Center for Advancing Translational Sciences (NCATS)
This is a sample that favours compounds with a hit; in the whole collection about 2.5% have one here.
Cruzain noTriton: blocks cruzain activity in detergent-free assay; P25779; purified cruzain, Z-FR-AMC fluorescence, no detergent; Potency, µM, without a hit: max response, negative = inhibition, hits mostly inhibitors; hit rate 2.3% among 200,000; AID 1476;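 note: plate controls were enzyme without inhibitor for no effect and buffer without enzyme for full effect; nearly all actives have a fitted effect of over 40% in size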
Target sequence (P25779 123-467 limits assumed): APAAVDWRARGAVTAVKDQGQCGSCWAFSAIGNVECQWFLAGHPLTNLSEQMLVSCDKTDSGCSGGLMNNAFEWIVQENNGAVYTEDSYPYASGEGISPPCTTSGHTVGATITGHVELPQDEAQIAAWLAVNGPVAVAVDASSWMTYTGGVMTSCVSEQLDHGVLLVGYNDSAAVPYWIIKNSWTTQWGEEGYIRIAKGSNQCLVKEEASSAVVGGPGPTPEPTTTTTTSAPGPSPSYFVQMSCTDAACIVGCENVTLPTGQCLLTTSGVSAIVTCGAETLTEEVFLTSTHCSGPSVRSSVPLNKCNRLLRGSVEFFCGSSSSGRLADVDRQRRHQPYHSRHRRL
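Purified cruzain at 1.5 nM, pre-incubated 15 min with compound at room temperature in 100 mM sodium acetate pH 5.5, 5 mM DTT, 0.00005% Triton X-100. Reaction started with 2 uM Z-FR-AMC; AMC fluorescence increase over 60 s gives rate.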
Cruzain inh Det: inhibitors of Trypanosoma cruzi cruzain with detergent; P25779; purified cruzain, Z-FR-AMC fluorescence, 0.01% Triton; Potency, µM, without a hit: max response, negative = inhibition, hits mostly inhibitors; hit rate 0.43% among 200,000;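 note: plate controls were neutral wells for no effect and buffer without enzyme for full effect; nearly all actives have a fitted effect of over 40% in size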
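Purified cruzain (1.5 nM final) was preincubated with compounds for 15 min at room temperature in 100 mM sodium acetate pH 5.5, 5 mM DTT, 0.01% Triton X-100. Reaction started with 2 uM Z-FR-AMC; AMC fluorescence change over 60 s gave activity.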
Numbers without * were called inactive; ? = inconclusive. Calls come from the whole dose curve; as a rule, active = well fitted curve in the direction sought with a large enough effect; inconclusive = small, poorly fitted or top-dose-only effect, or another doubt; inactive = no such curve, though single readings can be large; an effect the other way counts as inactive or inconclusive. Potency is the fitted concentration of half-maximal effect.

SMILES	Cruzain noTriton	Cruzain inh Det
COc1cc(C)cc2c(-c3c(O)cc(O)c4c3C[C@H](C)N[C@@H]4C)cc(-c3cc(-c4c(O)cc(O)c5c4C[C@H](C)N[C@@H]5C)c4cc(C)cc(OC)c4c3O)c(O)c12	-14%	-3%
CC(C)Oc1ccc(C(=O)N(Cc2ccc(N(C)C)cc2)Cc2ccco2)cc1	0%	-9%
CC(=O)OC1=CC2=CC[C@H]3[C@H]4CCC(=O)[C@@]4(C)CC(=O)[C@]3(S)[C@]2(C)CC1	-2%	-4%
O=C1SCC(c2ccc(Cl)cc2Cl)=NN1Cc1nnc(-c2ccccc2)o1	16µM*	-2%
Cc1cnn(C(=S)NCc2ccc(Cl)cc2)c1	-28%	-29%
COc1ccc(-c2nnc(SCC(=O)Nc3sc4c(c3C#N)CCCC4)n2-c2ccccc2)cc1	?	-3%
Cc1cccc(-c2nnc(SCC(=O)Nc3ccc(C)c(C)c3)o2)c1	-11%	-1%
CC1=CC(C)(C)Nc2ccc(OC(=O)CN3C(=O)c4cccc5cccc(c45)C3=O)cc21	25µM*	-8%
Fc1ccccc1COc1ccccc1/C=N/Nc1nc(N2CCCC2)nc(N2CCCC2)n1	?	-3%
COc1ccccc1NC(=O)Cn1c(=O)n(CCc2ccccc2)c(=O)c2c3c(sc21)CN(C(C)=O)CC3	?	-4%
O=C1OCCN1C(=O)[C@H]1[C@H](c2ccccc2)C(c2ccccc2)=NN1c1ccc(Br)cc1	20µM*	-5%
O=C(COC(=O)CNS(=O)(=O)/C=C/c1ccccc1)NC1CCS(=O)(=O)C1 (configuration not stated)	-22%	-27%
CCOC(=O)c1oc2ccccc2c1NC(=O)COc1ccc(F)cc1	13µM*	25%
N#CC(C#N)=CC1=C2OC(c3ccccc3)=CC(c3ccccc3)=C2CCC1	5µM*	2%
CC(=O)c1[nH]c(C)c(C(=O)NCc2ccc(Cl)cc2)c1C	-1%	4%
Cc1ccc(NC(=O)CN2C(=O)C(c3ccc(C)cc3)=NC23CCCCCC3)cc1	?	-8%
COc1ccc(Nc2oc(-c3ccc(COc4cccc(C)c4)o3)nc2C#N)cc1	16µM*	-6%
COC(=O)[C@@H](O)CC[C@@H](C)Cc1c(OC)c(OC)c(C)c(OC)c1OC	4%	2%
CC(C)C(NC(=O)OCc1ccccc1)C(=O)OCC(=O)N1CCCCC1 (configuration not stated)	1%	4%
COc1ccc(C)cc1NCc1cc(=O)oc2cc(-c3ccccc3)c(O)cc12	32µM*	-2%
CC(=O)N1CCCc2cc(S(=O)(=O)NCc3ccc(OC(C)C)cc3)ccc21	-4%	1%
Clc1cc2c(c(CSC3=NCN(CC4CC4)CN3)c1)OCOC2	-14%	-1%
Cc1ccc(/C=C2\SC(N3CCN(C(c4ccccc4)c4ccccc4)CC3)=NC2=O)o1	7.9µM*	-12%
O=C(Nc1nc(-c2ccccc2)c(C(=O)c2ccccc2)s1)c1ccc(S(=O)(=O)N2CCCCC2)cc1	7.9µM*	-5%
CCOC(=O)c1sc(NC(=O)/C=C/c2ccccc2)nc1C	25µM*	-1%
SMILES	Cruzain noTriton	Cruzain inh Det
O=C(O)CCNc1ccccc1C(=O)O	-7%	-4%
C(CCOCC1CO1)COCC1CO1 (configuration not stated)	6%	5%
Cc1cccc(-n2ccnc2SCC(=O)Nc2nnc(C)s2)c1	4%	5%
O=C(Nc1ccccc1N1CCN(C(=O)c2ccccc2)CC1)c1cc2ccccc2o1	0.16µM*	-8%
CCOc1cc(C2CC(=O)Nc3c2c(=O)nc(SCc2cccc(Cl)c2)n3C)ccc1O (configuration not stated)	4%	-2%
COc1ccc(-c2cn3cccnc3n2)cc1NC(=O)c1cc(C)cc(C)c1	4%	-4%
CCNc1ncc2nc(-c3cccs3)c(=O)n(C)c2n1	10%	4%
O=C(CN1CCCN(Cc2cccc(F)c2)S1(=O)=O)Nc1ccc2c(c1)OCCO2	-2%	-3%
COc1cc(OC)c(NC(=O)NCCn2nnc3cc(S(=O)(=O)N(C)C)ccc32)cc1Cl	11%	0%
CN1c2ccccc2-c2nc(SCC(=O)Nc3ccccc3)ncc2S1(=O)=O	2%	-4%
CC(C)(C)C(=O)NC1(C(F)(F)F)C(=O)Nc2c1c(=O)[nH]c(=O)n2-c1ccccc1 (configuration not stated)	-1%	-3%
O=C(Nc1nc2ccc(Cl)cc2s1)c1ccc(S(=O)(=O)N2CCCC2)cc1	-3%	-3%
COc1ccc(C2=NN(C(=O)CSc3nc4ccccc4s3)C(c3ccc(OC)cc3)C2)cc1 (configuration not stated)	?	-3%
CC(C)[C@H](NC(=O)c1ccccc1)C(=O)OCc1nc2scc(-c3ccccc3)c2c(=O)[nH]1	?	-6%
CC(=O)Nc1ccc(S(=O)(=O)Nc2nc3ccccc3nc2N2CCCC2)cc1	15%	-7%
c1ccc2[nH]c(CSc3nc4ccccc4s3)nc2c1	16µM*	?
CN(Cc1ccco1)c1ncncc1-c1cccnc1	1%	3%
CCOC(=O)c1cc(-c2ccccc2)sc1NC(=O)CC(C)C	-10%	-9%
COc1ccccc1CNc1cc(-c2ccccc2)nc2nncn12	-22%	-6%
CCC(Oc1ccccc1F)C(=O)Nc1c(C(=O)c2ccccc2)oc2ccccc12 (configuration not stated)	6%	-3%
C[C@@H]1CC2C3CCC4=CC(=O)C=CC4(C)[C@@]3(F)[C@@H](O)CC2(C)[C@@]1(O)C(=O)CO (some centres not stated)	3%	0%
